Test results from PubChem BioAssay (Tox21).
Records with an inconclusive call do not appear. Active and inactive are the calls of the source. Unless noted, calls come from the whole dose curve; as a rule, active = well fitted curve in the direction sought with a large enough effect in the repeat runs; inconclusive = weak or mixed curves; inactive = no such curve, though single readings can be large; an effect the other way counts as inactive or inconclusive.

What was measured:
[1] = qHTS assay to identify small molecule agonists of the estrogen receptor alpha (ER-alpha) signaling pathway in the presence of an antagonist - cell viability counter screen (AID 1259386);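 note: cells exposed to compounds for 22 h at 37 °C before the viability read; nearly all actives have a fitted effect of over 30% in size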; note: potency is the fitted concentration of half-maximal effect; for activity change, negative = cytotoxicity: series mostly up to about 92 µM
Procedure, shortened: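 ICI-182,780 at 10.0nM final accompanies the compound titration (15 concentrations, 22hr, 37C) on VM7Luc4E2 cells. The CellTiter-Fluor fluorescence readout runs in the same wells as the luciferase assay.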

[2] = molecular target: Progesterone receptor (Homo sapiens) (UniProt P06401); assay: qHTS assay to identify small molecule agonists of the progesterone receptor (PR) signaling pathway (AID 1346784; calls by dose curve; note: nearly all actives have a fitted effect of over 30% in size)
Chain of Progesterone receptor (Homo sapiens) (P06401 whole entry, looked up): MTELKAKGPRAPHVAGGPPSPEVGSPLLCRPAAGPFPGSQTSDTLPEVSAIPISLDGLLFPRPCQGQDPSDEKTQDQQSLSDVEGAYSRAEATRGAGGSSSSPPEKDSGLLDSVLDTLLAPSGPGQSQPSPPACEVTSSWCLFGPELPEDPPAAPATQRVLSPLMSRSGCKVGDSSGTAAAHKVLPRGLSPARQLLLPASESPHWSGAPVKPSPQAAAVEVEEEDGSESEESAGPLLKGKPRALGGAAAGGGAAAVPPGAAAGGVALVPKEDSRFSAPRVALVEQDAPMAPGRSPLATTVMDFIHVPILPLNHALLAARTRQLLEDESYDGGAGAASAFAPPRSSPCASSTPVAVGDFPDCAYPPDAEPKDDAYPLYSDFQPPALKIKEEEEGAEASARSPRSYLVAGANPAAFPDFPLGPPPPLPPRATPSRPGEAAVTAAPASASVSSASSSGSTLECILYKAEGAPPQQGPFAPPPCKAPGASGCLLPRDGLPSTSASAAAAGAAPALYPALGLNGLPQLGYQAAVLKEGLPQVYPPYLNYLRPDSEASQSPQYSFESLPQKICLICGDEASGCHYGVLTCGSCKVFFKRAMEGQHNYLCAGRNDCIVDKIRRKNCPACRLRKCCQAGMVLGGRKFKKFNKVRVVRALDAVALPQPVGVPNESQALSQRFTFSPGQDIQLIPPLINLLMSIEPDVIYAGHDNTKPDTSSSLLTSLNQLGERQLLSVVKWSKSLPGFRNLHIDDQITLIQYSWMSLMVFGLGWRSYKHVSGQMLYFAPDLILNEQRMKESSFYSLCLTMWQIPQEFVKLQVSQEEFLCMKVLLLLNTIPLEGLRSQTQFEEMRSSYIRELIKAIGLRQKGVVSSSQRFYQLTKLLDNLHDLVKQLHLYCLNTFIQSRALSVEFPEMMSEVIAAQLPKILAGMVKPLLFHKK
Procedure, shortened: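 Beta-lactamase reporter read-out: after 16 hr compound treatment at 37C and a further 2 hr at room temperature with LiveBLAzer B/G FRET substrate, fluorescence was measured in PR-UAS-bla HEK 293T cells grown in 2% charcoal-stripped serum.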

[3] = molecular target: Progesterone receptor (Homo sapiens) (UniProt P06401); assay: qHTS assay to identify small molecule antagonists of the progesterone receptor (PR) signaling pathway (AID 1346795; active = well fitted inhibition curve with a large enough effect in the signal ratio in the repeat runs, not every such curve was filed as active; the % refers to the signal ratio)
Procedure, shortened: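 Read-out is fluorescence from the LiveBLAzer B/G FRET substrate, cleaved by a UAS-controlled beta-lactamase in PR-UAS-bla HEK293T cells after 16 hr exposure to compound plus 1 nM promegestone (final), followed by 2 hr at room temperature.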

[4] = qHTS assay to identify small molecule antagonists of the progesterone receptor (PR) signaling pathway - cell viability counter screen (AID 1346798); note: nearly all actives have a fitted effect of over 50% in size; note: potency is the fitted concentration of half-maximal effect;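 for activity change, negative = cytotoxicity: HEK293T PR-UAS-bla cells stimulated with the agonist R5020; series mostly up to about 92 µM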
Procedure, shortened: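 HEK293T PR-UAS-bla, 2% charcoal-stripped FBS; 4 hr pre-plate; cpd + R5020, 16 h 37C; LiveBLAzer read first; then CellTiter-Glo 30 min RT, luminescence.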

[5] = qHTS assay to identify small molecule agonists of the progesterone receptor (PR) signaling pathway - cell viability counter screen (AID 1346799; calls by dose curve; note: nearly all actives have a fitted effect of over 45% in size)
Procedure, shortened: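 Luminescence from CellTiter-Glo, added after the beta-lactamase FRET read in the same wells, gave cytotoxicity in PR-UAS-bla HEK293T cells treated with compounds for 16 hr at 37C.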

[6] = qHTS assay to identify small molecule antagonists of the TGF-beta/Smad signaling pathway - cell viability counter screen (AID 1346824); note: nearly all actives have a fitted effect of over 50% in size
Procedure, shortened: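 SBE-bla HEK 293T cells were plated overnight at 37 C, then given compounds in DMSO plus TGF-beta1 (added as 0.25 ng/mL solution) for 5 hr. After the bla read, CellTiter-Glo was added to the same wells and luminescence read after 30 min at room temperature.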

[7] = qHTS assay to identify small molecule agonists of the TGF-beta/Smad signaling pathway - cell viability counter screen (AID 1346829); note: top concentration of the series differs between compounds; nearly all actives have a fitted effect of over 45% in size
Procedure, shortened: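 HEK 293T SBE-bla line, 5 hr compound exposure at 37 C, multiplexed CellTiter-Glo viability read by luminescence.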

[8] = molecular target: Thyrotropin-releasing hormone receptor (Homo sapiens) (UniProt P34981); assay: qHTS assay to identify small molecule antagonists of the thyrotropin-releasing hormone receptor (TRHR) signaling pathway (AID 1346877; active = well fitted inhibition curve with a large enough effect in the repeat runs, not every such curve was filed as active; note: series mostly up to about 51 µM)
Chain of Thyrotropin-releasing hormone receptor (Homo sapiens) (P34981 whole entry, looked up): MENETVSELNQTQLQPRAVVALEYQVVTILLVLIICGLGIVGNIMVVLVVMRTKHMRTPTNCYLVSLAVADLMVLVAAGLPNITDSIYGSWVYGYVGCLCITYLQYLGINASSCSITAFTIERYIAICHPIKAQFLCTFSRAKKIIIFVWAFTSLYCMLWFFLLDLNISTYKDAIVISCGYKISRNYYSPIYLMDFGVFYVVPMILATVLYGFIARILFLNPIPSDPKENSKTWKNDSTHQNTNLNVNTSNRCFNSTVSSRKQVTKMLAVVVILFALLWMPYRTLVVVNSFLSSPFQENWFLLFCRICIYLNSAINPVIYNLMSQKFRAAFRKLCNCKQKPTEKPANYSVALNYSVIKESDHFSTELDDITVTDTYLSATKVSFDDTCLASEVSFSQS
Procedure, shortened: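 Screening used HEK293 cells engineered with TRHR, with a brief 5 min room-temperature compound exposure preceding addition of TRH to 1 nM. The read-out was kinetic calcium-dye fluorescence, concentration-response from 15 doses in triplicate.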

[9] = molecular target: Thyrotropin-releasing hormone receptor (Homo sapiens) (UniProt P34981); assay: qHTS assay to identify small molecule agonists of the thyrotropin-releasing hormone receptor (TRHR) signaling pathway (AID 1346891; calls by dose curve; note: series mostly up to about 58 µM)
Procedure, shortened: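 Intracellular calcium rise, read as fluorescence every second for 3 min, served as the agonist signal in dye-loaded HEK293 cells expressing TRHR; each compound ran at 15 concentrations in triplicate.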

[10] = Human pregnane X receptor (PXR) small molecule agonists, qHTS cell viability counter screen (AID 1346977); note: nearly all actives have a fitted effect of over 50% in size; note: potency is the fitted concentration of half-maximal effect
Procedure, shortened: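 PXR-Luc HepG2, 2,000 cells/well, 5% charcoal-stripped FBS; 5hr settle; cpd 24hr, 37C/5% CO2; CellTiter-Fluor at 23hr, read 1hr later (fluorescence).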

[11] = Caspase-3/7 induction in HepG2 cells by small molecules, qHTS assay (AID 1346978); note: nearly all actives have a fitted effect of over 15% in size
Procedure, shortened: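 Wild-type HepG2 cells (2,000/well) were settled 5 h at 37 C, 5% CO2, then exposed to compounds in DMSO for 17 h. Caspase-3/7 activity was read by luminescence 30 min after adding Caspase-Glo 3/7 reagent at room temperature.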

[12] = Caspase-3/7 induction in CHO-K1 cells by small molecules, qHTS cell viability counter screen (AID 1346979); note: nearly all actives have a fitted effect of over 35% in size; note: potency is the fitted concentration of half-maximal effect
Procedure, shortened: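 Cells (CHO-K1, wild type) are plated at 1,500 per well and incubated 5hr. Test compounds in DMSO are then pinned in, followed by 16hr at 37C and 5% CO2. Viability is read by CellTiter-Fluor fluorescence after 1hr.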

[13] = Caspase-3/7 induction in CHO-K1 cells by small molecules, qHTS assay (AID 1346980); note: nearly all actives have a fitted effect of over 15% in size
Procedure, shortened: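 Wild-type cells were seeded at 1,500 per well and settled 5 hr at 37 C, 5% CO2, then exposed to DMSO-dissolved compounds for 17 hr. Caspase-Glo 3/7 reagent was added, and luminescence was read after 30min at room temperature.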

[14] = molecular target: Nuclear receptor subfamily 1 group I member 2 (Homo sapiens) (UniProt O75469); assay: Human pregnane X receptor (PXR) small molecule agonists, qHTS assay (AID 1346982); note: nearly all actives have a fitted effect of over 35% in size; note: potency is the fitted concentration of half-maximal effect
Chain of Nuclear receptor subfamily 1 group I member 2 (Homo sapiens) (O75469 whole entry, looked up): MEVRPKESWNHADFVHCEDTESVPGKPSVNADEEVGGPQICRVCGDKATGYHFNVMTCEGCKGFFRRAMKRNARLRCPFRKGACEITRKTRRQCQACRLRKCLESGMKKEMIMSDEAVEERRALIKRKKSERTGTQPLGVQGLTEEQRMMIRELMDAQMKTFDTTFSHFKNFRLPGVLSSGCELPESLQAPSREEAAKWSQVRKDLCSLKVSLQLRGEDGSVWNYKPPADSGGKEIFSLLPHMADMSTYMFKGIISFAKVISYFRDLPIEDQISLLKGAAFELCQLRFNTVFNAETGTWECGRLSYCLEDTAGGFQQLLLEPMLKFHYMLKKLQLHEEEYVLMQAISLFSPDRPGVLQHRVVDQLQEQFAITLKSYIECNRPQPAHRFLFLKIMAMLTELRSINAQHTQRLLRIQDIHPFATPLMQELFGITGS
Procedure, shortened: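 We seeded PXR-Luc HepG2 cells in assay medium containing 5% charcoal-stripped FBS, added compounds 5 hr later, incubated 24 hr, and read luminescence with ONE-Glo reagent.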

[15] = Caspase-3/7 induction in HepG2 cells by small molecules, qHTS cell viability counter screen (AID 1346981); note: series mostly up to about 92 µM; nearly all actives have a fitted effect of over 30% in size
Procedure, shortened: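 Multiplexed with the caspase-3/7 assay: HepG2 cells, 16 hr compound treatment, CellTiter-Fluor viability detection by fluorescence.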

[16] = molecular target: Acetylcholinesterase (Homo sapiens) (UniProt P22303); assay: Acetylcholinesterase (AChE) small molecule antagonists: colormetric cell-based qHTS assay (AID 1347395; calls by dose curve; note: nearly all actives have a fitted effect of over 30% in size; note: potency is the fitted concentration of half-maximal effect)
Chain of Acetylcholinesterase (Homo sapiens) (P22303 whole entry, looked up): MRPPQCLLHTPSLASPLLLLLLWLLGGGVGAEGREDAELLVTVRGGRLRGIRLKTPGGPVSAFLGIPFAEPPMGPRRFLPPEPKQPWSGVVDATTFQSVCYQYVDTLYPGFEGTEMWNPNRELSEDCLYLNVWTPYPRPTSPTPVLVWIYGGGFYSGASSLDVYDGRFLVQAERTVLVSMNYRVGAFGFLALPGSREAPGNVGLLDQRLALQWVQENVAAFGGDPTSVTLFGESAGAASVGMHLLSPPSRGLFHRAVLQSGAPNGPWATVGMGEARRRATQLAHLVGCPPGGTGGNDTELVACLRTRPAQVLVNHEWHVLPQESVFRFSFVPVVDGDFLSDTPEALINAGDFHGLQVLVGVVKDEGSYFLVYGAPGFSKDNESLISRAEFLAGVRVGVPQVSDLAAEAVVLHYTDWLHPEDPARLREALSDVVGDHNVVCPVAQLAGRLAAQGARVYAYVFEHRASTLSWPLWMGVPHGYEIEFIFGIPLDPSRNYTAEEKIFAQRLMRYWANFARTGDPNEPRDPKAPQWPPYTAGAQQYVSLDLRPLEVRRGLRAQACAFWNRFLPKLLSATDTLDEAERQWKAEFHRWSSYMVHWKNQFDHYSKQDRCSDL
Procedure, shortened: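 Colorimetric read-out: DTNB detects thiocholine released when cellular AChE in SH-SY5Y cells hydrolyses acetylthiocholine. Cells attached overnight, received compound for 30 min at 37 C, then substrate mix for 90 min at 37 C.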

[17] = qHTS assay to identify small molecule agonists of the TGF-beta/Smad signaling pathway (AID 1346859; active = well fitted activation curve with a large enough effect in the signal ratio in the repeat runs, not every such curve was filed as active; the % refers to the signal ratio; note: series mostly up to about 77 µM)
Procedure, shortened: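 SBE-bla HEK 293T, 4,000 cells/well, plated o/n; cpd in DMSO, 5 hr, 37 C/5% CO2; B/G FRET substrate 2 hr RT; ex 405, em 460/530 nm.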

[18] = molecular target: Nuclear receptor subfamily 1 group I member 2 (Rattus norvegicus) (UniProt Q9R1A7); assay: Rat pregnane X receptor (rPXR) activation by small molecules, qHTS assay (AID 1346983); conditions: rPXR luciferase reporter cells, One-Glo luminescence, 24 h; stronger effect = higher value; note: nearly all actives have a fitted effect of over 20% in size
Chain of Nuclear receptor subfamily 1 group I member 2 (Rattus norvegicus) (Q9R1A7 whole entry, looked up): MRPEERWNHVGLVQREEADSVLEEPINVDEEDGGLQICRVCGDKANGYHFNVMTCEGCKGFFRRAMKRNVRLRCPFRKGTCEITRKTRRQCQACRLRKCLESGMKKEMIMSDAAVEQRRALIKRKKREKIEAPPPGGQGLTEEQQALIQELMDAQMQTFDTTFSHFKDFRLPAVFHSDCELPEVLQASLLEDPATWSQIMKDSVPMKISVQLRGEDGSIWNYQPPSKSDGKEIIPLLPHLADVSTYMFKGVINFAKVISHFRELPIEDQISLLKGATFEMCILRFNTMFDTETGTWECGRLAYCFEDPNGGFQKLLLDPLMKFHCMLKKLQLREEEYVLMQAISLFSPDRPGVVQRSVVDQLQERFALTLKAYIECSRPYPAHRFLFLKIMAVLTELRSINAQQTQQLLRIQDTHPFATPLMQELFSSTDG
Procedure, shortened: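 Cell-based rPXR luciferase reporter assay, 2,000 cells per well, rested 5hr at 37 C before compound addition in DMSO, then 24 hr at 37 C. One-Glo reagent was added and luminescence read after 30 min at room temperature.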

[19] = molecular target: Nuclear receptor subfamily 1 group I member 2 (Homo sapiens) (UniProt O75469); assay: CYP3A4 induction through human pregnane X receptor (PXR) by small molecules, qHTS assay (AID 1346984); note: nearly all actives have a fitted effect of over 40% in size
Procedure, shortened: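 qHTS, concentration-response format: HepG2 DPX-2 line, PXR/CYP3A4-luc. Exposure 24 h, 37C. Substrate Luciferin-IPA 3uM final, 3 h. Detection One-Glo, 30 min RT.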

[20] = molecular target: Nuclear receptor subfamily 1 group I member 2 (Homo sapiens) (UniProt O75469); assay: Human pregnane X receptor (PXR) activation by small molecules, qHTS assay (AID 1346985); note: nearly all actives have a fitted effect of over 40% in size
Procedure, shortened: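 DPX-2 cells (HepG2 co-transfected with a PXR response element and a CYP3A4-promoter luciferase construct) were seeded at 2,000 per well, rested 5 hr at 37C, then exposed to DMSO-dissolved compounds for 24 hr. Activation was read as luciferase luminescence.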
% is set by controls: 0 for no effect and ±100 for the full control effect.

Cn1c(N)nc2c3cccnc3ccc21
active: Potency [1] 26 µM | Potency [10] 26 µM | Potency [12] 51.8 µM | Potency [14] 51.8 µM
inactive: Potency [2] | Potency [3] | Potency [4] | Potency [5] | outcome [6] | Potency [7] | Potency [8] | outcome [9] | outcome [11] | outcome [13]

O=P(O)(O)CN(CP(=O)(O)O)CP(=O)(O)O
inactive: Potency [1] | Potency [2] | Potency [3] | Potency [4] | Potency [5] | outcome [6] | Potency [7] | Potency [10] | outcome [11] | outcome [13] | Potency [15] | Potency [14] | Potency [16]

ClCCN1CCCC1
inactive: Potency [1] | Potency [2] | Potency [3] | Potency [4] | outcome [6] | Potency [7] | Potency [10] | outcome [11] | Potency [12] | outcome [13] | Potency [15] | Potency [14] | Potency [16]

C(COCC1CO1)OCC1CO1 (stereo not drawn)
inactive: Potency [1] | Potency [2] | Potency [3] | Potency [4] | Potency [5] | Potency [7] | outcome [17] | Potency [8] | outcome [9] | outcome [11] | outcome [13] | Potency [15] | Potency [16]
active: Potency [14] 48.6 µM

CC1N=C(N)OC1c1ccccc1 (stereo not drawn)
active: Potency [4] 37.7 µM
inactive: Potency [1] | Potency [2] | Potency [3] | Potency [5] | outcome [6] | Potency [7] | Potency [8] | outcome [9] | outcome [11] | outcome [13] | Potency [15] | Potency [14] | Potency [16]

COc1ccc(CN2CCNCC2)c(OC)c1OC
inactive: Potency [1] | Potency [2] | Potency [3] | Potency [4] | outcome [6] | Potency [7] | Potency [8] | outcome [9] | Potency [10] | outcome [11] | outcome [13] | Potency [15] | Potency [16]

CC[C@@H](CO)NC(=O)[C@@H]1C=C2c3cccc4c3c(cn4C)C[C@H]2N(C)C1
active: Potency [16] 2.45 µM
inactive: Potency [1] | Potency [2] | Potency [3] | Potency [4] | Potency [5] | outcome [6] | Potency [7] | Potency [8] | outcome [9] | Potency [10] | Potency [12] | outcome [13] | Potency [15] | max activation [18] 4.36% | Potency [19] | Potency [20]

Nc1c(Cl)c(F)nc(OCC(=O)O)c1Cl
inactive: Potency [1] | Potency [2] | Potency [3] | Potency [4] | outcome [6] | Potency [7] | outcome [17] | Potency [8] | outcome [9] | Potency [12] | outcome [13] | Potency [15] | Potency [14] | Potency [16]

CON(C)C(=O)Nc1ccc(Br)cc1
active: Potency [14] 38.6 µM
inactive: Potency [1] | Potency [2] | Potency [3] | Potency [4] | outcome [6] | Potency [7] | Potency [8] | outcome [9] | Potency [10] | Potency [12] | outcome [13] | Potency [15] | Potency [16]

Cc1ccc2c(c1)C1CN(C)CCC1N2 (stereo not drawn)
inactive: activity change, negative = cytotoxicity [1] -4.97% [at 19 µM] | activation [2] -0.799% [at 19 µM] | activity change, negative = inhibition [3] 5.78% [at 18.9 µM] | activity change, negative = cytotoxicity [4] -15.8% [at 18.9 µM] | activity change, negative = cytotoxicity [5] -23.2% [at 19 µM] | viability change, negative = cytotoxic [6] 0.721% [at 15.8 µM] | activity change, negative = cytotoxicity [7] -8.68% [at 15.8 µM] | activity change, negative = cytotoxicity [10] -7.69% [at 19 µM] | caspase activation [11] -1.19% [at 19 µM] | activity change, negative = cytotoxicity [12] -2.08% [at 19 µM] | caspase-3/7 activation [13] -0.28% [at 19 µM] | activity change, negative = cytotoxicity [15] -0.14% [at 19 µM] | activation [14] -3.35% [at 19 µM] | max activation [18] 1.15% | Potency [19] | Potency [20] | activity, negative = inhibition [16] -0.458% [at 23.6 µM]

COC[C@@H](NC(C)=O)C(=O)NCc1ccccc1
inactive: Potency [1] | Potency [2] | Potency [3] | Potency [4] | outcome [6] | Potency [7] | outcome [17] | Potency [10] | outcome [11] | outcome [13] | Potency [15] | Potency [14] | Potency [16]

CCOc1cc(OP(=S)(OC)OC)nc(CC)n1
inactive: Potency [1] | Potency [2] | Potency [3] | Potency [4] | Potency [5] | outcome [6] | Potency [7] | Potency [8] | outcome [9] | Potency [10] | outcome [11] | Potency [12] | outcome [13] | Potency [15] | Potency [14] | Potency [16]

O=CCCl
inactive: Potency [1] | Potency [2] | Potency [3] | Potency [4] | Potency [5] | Potency [7] | outcome [17] | Potency [8] | outcome [9] | Potency [10] | outcome [11] | Potency [12] | outcome [13] | Potency [15] | Potency [14] | Potency [16]

CC(C)(C)C(=O)C(Cl)Cl
inactive: Potency [1] | Potency [2] | Potency [3] | Potency [4] | Potency [5] | outcome [6] | Potency [7] | Potency [8] | outcome [9] | outcome [11] | Potency [12] | outcome [13] | Potency [15] | Potency [14] | Potency [16]

OP(O)c1ccccc1
inactive: Potency [1] | Potency [3] | Potency [4] | Potency [5] | outcome [6] | Potency [7] | outcome [17] | Potency [8] | outcome [9] | Potency [10] | Potency [12] | outcome [13] | Potency [15] | Potency [14] | Potency [16]
